Screening results from PubChem.
TDP1 cell noCPT: qHTS for Inhibitors of human tyrosyl-DNA phosphodiesterase 1 (TDP1): qHTS in cells in absence of CPT. DT40 Tdp1-/- hTDP1 cells, no CPT, ATP luminescence, 48 h. Potency, µM (titrated, usually from 46.2 µM), for the others: at the top dose activity change, negative = growth inhibition, usual class: inhibitors. hit rate 15% among 420,000; also: potency is read from the fitted curve at half-maximal effect; nearly all actives have a fitted effect of over 55% in size
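A cellular qHTS used chicken DT40 cells lacking endogenous Tdp1 but carrying stably transfected human TDP1. Compounds were applied without camptothecin, and cell growth kinetics were judged by ATP-dependent luminescence after ≥48 hr.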
ELG1 repair inh: qHTS screen for small molecules that inhibit ELG1-dependent DNA repair in human embryonic kidney (HEK293T) cells expressing luciferase-tagged ELG1 | HEK293T ELG1-luciferase reporter, luminescence, 16 h; DNA damage induced by 5-fluorouridine | Potency, µM (top dose mostly 46.1 µM), without a hit: at the highest dose activity change, negative = inhibition, most hits filed as inhibitors | hit rate 2.3% among 330,000; also: potency is read from the fitted curve at half-maximal effect; nearly all actives have a fitted effect of over 55% in size
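Cells (2,000 per well) received 5-fluorouridine plus test compound or DMSO and were incubated 16 hr at 37 °C, 5% CO2. Luciferase activity was read by luminescence 30 min after ONE-Glo addition; signal suppression marked inhibition of damage-induced ELG1 function.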
TDP1 block: qHTS Assay for Inhibitors of Tyrosyl-DNA Phosphodiesterase (TDP1); Potency, µM (highest dose often 130 µM), for the others: at the top dose activity change, negative = inhibition, actives largely listed as inhibitors; recombinant TDP1, AlphaScreen DNA substrate cleavage; hit rate 0.28% among 350,000; AID 485290, 2010; also: potency is read from the fitted curve at half-maximal effect; nearly all actives have a fitted effect of over 40% in size
Target sequence (Q9NUW8 whole entry, looked up): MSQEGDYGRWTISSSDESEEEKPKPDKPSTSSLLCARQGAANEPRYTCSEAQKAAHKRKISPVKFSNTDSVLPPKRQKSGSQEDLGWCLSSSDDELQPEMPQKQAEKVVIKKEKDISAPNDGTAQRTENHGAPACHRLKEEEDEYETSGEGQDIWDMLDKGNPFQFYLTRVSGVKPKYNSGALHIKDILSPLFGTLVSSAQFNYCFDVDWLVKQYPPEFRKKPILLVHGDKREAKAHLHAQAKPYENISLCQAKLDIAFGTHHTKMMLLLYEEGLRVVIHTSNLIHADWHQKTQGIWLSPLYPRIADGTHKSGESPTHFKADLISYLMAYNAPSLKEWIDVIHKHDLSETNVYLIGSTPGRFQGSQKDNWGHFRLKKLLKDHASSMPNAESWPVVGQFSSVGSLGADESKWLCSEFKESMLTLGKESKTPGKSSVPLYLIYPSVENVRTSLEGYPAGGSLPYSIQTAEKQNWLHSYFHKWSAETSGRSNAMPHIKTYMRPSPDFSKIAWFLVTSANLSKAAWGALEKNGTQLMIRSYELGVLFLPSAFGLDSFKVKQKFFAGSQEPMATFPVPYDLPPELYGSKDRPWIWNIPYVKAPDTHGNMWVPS
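Steps: enzyme plus compound, 15 min RT; add biotin/phosphotyrosine-FITC oligonucleotide (15 nM final), react 5 min; add donor/acceptor beads (10 ug/ml final), 10 min; read AlphaScreen. Tdp1 at 1 nM final.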
Giardia kill: Small Molecules that selectively kill Giardia lamblia: qHTS. Giardia lamblia trophozoite viability. hit rate 0.15% among 340,000. activity change, % at 7.66 µM, hits read low; in the data active = activity change below about -80%; inconclusive = between about -30% and that limit;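 also: parasites exposed to compound for two days anaerobically before the ATP read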
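Anaerobic 48 hrs incubation at 37 deg C of 100 trophozoites/well with test compounds; ATPLite 1-Step luminescence, 15-30 min RT, reports cellular ATP as viability.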
IL1B secr inh: qHTS for Inhibitors of Inflammasome Signaling: IL-1-beta AlphaLISA Primary Screen | THP-1 LPS/ATP IL-1B secretion, AlphaLISA, 16 h; hits give low values | activity change, % at 57.5 µM | hit rate 4.7% among 360,000; in the data active = activity change below about -50%; inconclusive = mostly about -30% to -49%
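Secreted IL-1B measured by AlphaLISA bead assay after 16 h compound exposure of THP-1 cells; compounds (final up to 57.5 uM) added 1 h before LPS (250 ng/mL) and ATP (1.25 mM) stimulation; lower signal means less secretion.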
TDP1 cell CPT: qHTS for Inhibitors of human tyrosyl-DNA phosphodiesterase 1 (TDP1): qHTS in cells in presence of CPT | Potency, µM (titrated, usually from 46.2 µM), inactives show top-dose activity change, negative = growth inhibition, hits mostly inhibitors | chicken DT40 Tdp1-/-;hTDP1 cells + 20 nM CPT, ATP luminescence, 48 h | hit rate 12% among 420,000; also: potency is read from the fitted curve at half-maximal effect; nearly all actives have a fitted effect of over 55% in size
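Chicken DT40 Tdp1-/- cells stably complemented with human TDP1 were seeded at 400 cells/well in medium containing 20 nM camptothecin, exposed to pin-transferred compounds, and grown at 37 °C for at least 48 hr. Viability was read as ATP luminescence.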
The depositor's hits bear a star; ? = inconclusive; nt = no result shown; [ ] = dose if it differs, or a comment. In the library only some 19% were active in any assay of this set; here they are far more common. Unless noted, calls follow the shape of the dose curve; as a rule, active = well fitted curve in the direction sought with a large enough effect; inconclusive = small, poorly fitted or top-dose-only effect, or another doubt; inactive = no such curve, though single readings can be large; an effect the other way counts as inactive or inconclusive. % is scaled to controls: 0 for no effect and ±100 for the full control effect.

SMILES | TDP1 cell noCPT | ELG1 repair inh | TDP1 block | Giardia kill | IL1B secr inh | TDP1 cell CPT
COc1ccc(-c2noc(CCC(=O)NCCN3CCN(c4ccccc4F)CC3)n2)cc1 | 15µM* | ? | -5% | 12 | -10 | 16µM*
CC(=O)Oc1ccc(OC(C)=O)c(SCCCCCN2CCOCC2)c1 | 3.7µM* | -18% | 2% | -2 | 0 | ?
Cc1ccc(-c2csc(NC(=O)C[n+]3cc(-c4ccccc4)n4c3CCC4)n2)cc1 | 18µM* | -5% | nt | -19 | -87* | 21µM*
Cc1ccc(S(=O)(=O)NC(=O)C2(C)CCN2C(=O)C2CCCCC2)cc1 (stereo not given) | -7% | nt | nt | nt | 6 | 17%
Cc1ccc2nc(-c3cccc(S(=O)(=O)N4CC(C)OC(C)C4)c3)cn2c1 (stereo not given) | 15µM* | -3% | 2% | -15 | -25 | ?
C[n+]1cccc(/C=N/NC(=O)CC23CC4CC(CC(C4)C2)C3)c1 | -26% | 5% | 3% | 6 | 29 | -3%
O=C(N/N=C/c1c[nH]c2ccc(Br)cc12)c1ccc2c(c1)OCO2 | ? | 3% | 5% | -4 | -9 | ?
CC(C)CN1CCN(Cc2cccc3cccnc23)CC1CCO (stereo not given) | ? | 6% | 3% | -11 | 16 | -16%
CC1=NN(C(N)=S)C(=O)C1N=Nc1cccc(C)c1 (stereo not given) | 5.8µM* | 0% | nt | -10 | 5 | 3.3µM*
Cc1ccc(C(=O)NCC(=O)NCC(=O)OCC(=O)c2ccc([N+](=O)[O-])cc2)cc1 | 23µM* | 0% | 1% | -19 | -19 | 23µM*
COc1ccc(NS(=O)(=O)c2ccc3c(c2)CCN3C(=O)CCC(=O)O)cc1Cl | -6% | nt | 2% | nt | nt | 3%
CCS(=O)(=O)N1CCc2cc(C(=O)N3CCN(c4cccc(C(F)(F)F)c4)CC3)ccc21 | 23µM* | nt | 14% | nt | nt | ?
CC(C)CCNC(=O)c1ccc2c(c1)nc1n2CCCCC1 | ? | nt | 5% | nt | nt | ?
N#Cc1ccccc1OCC(=O)N(Cc1nnc(-c2ccccc2Cl)o1)C1CC1 | 16µM* | 3% | -5% | 7 | 1 | ?
Cc1ccc(C(=O)NC(C)CCc2ccccc2)cc1S(=O)(=O)N1CCOCC1 (stereo not given) | ? | 18µM* | 1% | -8 | -25 | ?
CCCCOc1ccc(N2C(N)=NC(N)=NC23CCCCC3)cc1 | 6.5µM* | -17% | nt | -14 | -15 | 9.2µM*
O=C1c2cccc3c2C2(O)c4c1cccc4C(=O)c1cccc(c12)C3=O | ? | nt | nt | nt | 19 | ?
COc1ccccc1-n1c(C)c(C(C)=O)c2cc(O)ccc21 | ? | 7% | nt | -8 | 0 | ?
OC(CNc1ccccc1)COc1ccc(OCC(O)CNc2ccccc2)cc1 (stereo not given) | 8.2µM* | ? | 12% | -4 | -51* | 13µM*
O=C(c1ccco1)N1CCN(c2ncnc3c2oc2ccccc23)CC1 | 13µM* | ? | 3% | 35 | -5 | 21µM*
O=C(c1cccc(S(=O)(=O)N2CCN(c3ccccc3)CC2)c1)N1CCCC(C(F)(F)F)C1 (stereo not given) | 5.2µM* | ? | -2% | 13 | -3 | 7.3µM*
O=C(CSc1nnc(-c2c[nH]c3ccccc23)o1)N1CCCCC1 | ? | ? | 6% | 13 | -11 | -29%
CC(C)c1nc(-c2c(N)n(C)c(=O)n(C)c2=O)sc1C(=O)C(C)(C)C | ? | 12% | -1% | -10 | 30 | -27%
CCC(CC)C(C(=O)NCc1ccccc1)N(C)Cc1ccc(Cl)c(Cl)c1 (stereo not given) | 15µM* | nt | nt | nt | -10 | 21µM*
CC(C)(C)[C@@H]1COC(=O)[C@H](Cc2ccc(F)cc2)C/C=C\C[C@@H](CC(=O)N(CCO)Cc2ccccc2)C(=O)N1 | 21µM* | -23% | 1% | -7 | -3 | 16µM*
SMILES | TDP1 cell noCPT | ELG1 repair inh | TDP1 block | Giardia kill | IL1B secr inh | TDP1 cell CPT
C[C@H](CO)N1C[C@H](C)[C@H](CN(C)S(=O)(=O)c2cccs2)OCc2cnnn2CCCC1=O | 14% | nt | nt | nt | 16 | 4%
C=C(C)C(=O)OCC(O)COc1ccc(C(C)(C)c2ccc(OCC(O)COC(=O)C(=C)C)cc2)cc1 (stereo not given) | 21µM* | -27% | nt | 18 | -64* | 16µM*
Oc1ccccc1-c1nc(NC2CCCC2)c2ccccc2n1 | -24% | ? | nt | -13 | -12 | 2%
CCS(=O)(=O)c1ccc2oc(Nc3cc(C)cc(C)c3)nc2c1 | ? | ? | 3% | 16 | -10 | ?
CCCOc1ccc(C2C(=O)N(C3CCCCCC3)CC(=O)N2CCCOCC)cc1OC (stereo not given) | ? | nt | 5% | nt | nt | ?
COC(=O)c1ccc(CSc2ccc3nnc(-c4ccc(OC)c(OC)c4)n3n2)o1 | 10µM* | nt | nt | -1 | 0 | ?
O=C(C1CCC1)N1CCCc2cc(S(=O)(=O)Nc3ccc(F)cc3)ccc21 | 23µM* | nt | 1% | nt | nt | ?
COc1ccccc1CNC(=O)c1oc2c(c1C)-c1nn(Cc3ccc(Cl)cc3)cc1CC2 | 21µM* | nt | 0% | nt | nt | 16µM*
CC1=NN(C(N)=S)C(=O)C1N=Nc1ccc(Cl)cc1Cl (stereo not given) | ? | ? | 9% | -26 | -6 | -15%
O=C(COc1ccccc1F)Nc1ccc2oc(-c3cccc(Cl)c3)nc2c1 | -6% | nt | -7% | nt | nt | -12%
CC1(C(=O)OCC(=O)NCCNC(=O)COC(=O)C2(C)CC2(Cl)Cl)CC1(Cl)Cl (stereo not given) | 16µM* | 16% | 3% | 18 | 4 | ?
